The values that follow come from PubChem BioAssay (Tox21).

Active and inactive are the calls of the source. Calls come from the whole dose curve; as a rule, active = well fitted activation curve with a large enough effect in the repeat runs; inconclusive = weak or mixed curves; inactive = flat fitted curve, though single readings scatter. Positions of bridges follow the written chain, without caps; N, C: chain ends. Non-standard residues stand in square brackets, D forms with d. Residues, ends and D or L forms follow the SMILES beside them. *: point of attachment. Dab(CH2SO3H) = N[C@@H](CCNCS(=O)(=O)O)C(=O)O; X3 = CC[C@@H](C)CCCCC(=O)*; Dab = NCC[C@H](N)C(=O)O
% is set by controls: 0 for no effect and ±100 for the full control effect; potency is the fitted concentration of half-maximal effect.

Androgen receptor (Homo sapiens), sequence (P10275 whole entry, looked up): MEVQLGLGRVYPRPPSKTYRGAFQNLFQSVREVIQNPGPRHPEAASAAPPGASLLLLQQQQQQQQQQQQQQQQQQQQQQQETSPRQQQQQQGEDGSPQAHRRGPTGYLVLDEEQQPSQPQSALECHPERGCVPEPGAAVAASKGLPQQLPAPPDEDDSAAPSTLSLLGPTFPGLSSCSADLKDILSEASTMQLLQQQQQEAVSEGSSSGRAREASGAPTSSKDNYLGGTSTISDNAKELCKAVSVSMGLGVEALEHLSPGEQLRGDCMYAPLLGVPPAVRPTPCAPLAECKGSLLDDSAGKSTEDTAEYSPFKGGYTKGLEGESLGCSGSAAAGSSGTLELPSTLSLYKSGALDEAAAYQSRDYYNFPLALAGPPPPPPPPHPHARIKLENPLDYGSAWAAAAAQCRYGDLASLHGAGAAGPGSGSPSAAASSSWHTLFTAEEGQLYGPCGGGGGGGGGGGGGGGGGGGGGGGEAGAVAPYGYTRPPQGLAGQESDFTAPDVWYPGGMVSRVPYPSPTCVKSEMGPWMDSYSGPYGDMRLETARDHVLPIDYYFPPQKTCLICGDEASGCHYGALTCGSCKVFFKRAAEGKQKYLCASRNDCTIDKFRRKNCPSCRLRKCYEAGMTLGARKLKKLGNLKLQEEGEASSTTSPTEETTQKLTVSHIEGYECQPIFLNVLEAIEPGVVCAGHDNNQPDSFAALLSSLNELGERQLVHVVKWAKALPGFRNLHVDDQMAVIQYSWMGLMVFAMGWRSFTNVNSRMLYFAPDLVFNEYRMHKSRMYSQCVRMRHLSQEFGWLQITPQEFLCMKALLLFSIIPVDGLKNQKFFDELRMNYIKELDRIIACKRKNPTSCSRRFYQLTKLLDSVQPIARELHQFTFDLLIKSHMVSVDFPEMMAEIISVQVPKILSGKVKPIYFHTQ

This assay concerns the target Androgen receptor (Homo sapiens) (UniProt P10275). In words: qHTS assay to identify small molecule agonists of the androgen receptor (AR) signaling pathway using the MDA cell line (AID 743040; note: nearly all actives have a fitted effect of over 20% in size). The conditions noted are these: MDA-kb2 AR-luc cells, MMTV luciferase, 16 h; series mostly up to 70.3 µM; activity change: at the top concentration. An excerpt: National Center for Advancing Translational Sciences [NCATS]
NIH Chemical Genomics Center [NCGC]
U.S. Environmental Protection Agency [EPA]
National Institutes of Environmental Health Sciences [NIEHS]
National Toxicology Program [NTP]
U.S. Food and Drug Administration [FDA]
Androgen receptor (AR), a nuclear hormone receptor, plays a critical role in AR-dependent prostate cancer and other androgen related diseases. Endocrine disrupting chemicals (EDCs) and their interactions with steroid hormone receptors like AR may cause disruption of normal endocrine function as well as interfere with metabolic homeostasis, reproduction, developmental and behavioral functions. To identify the compounds that activate AR signaling, MDA-kb2 AR-luc cell line (from ATCC, deposited by Wilson et al.) was used to screen the Tox21 10K compound library. MDA-kb2 AR-luc cell line is human breast carcinoma cell line that was stably transfected with a luciferase reporter gene under control of the MMTV promoter containing response elements for both androgen receptor (AR) and glucocorticoid receptor (GR).
Tox21 Assay Protocol Summary:
MDA-kb2 AR-luc cells were dispensed at 3,000 cells/5 uL/well of culture medium into white wall/solid-bottom 1536-well plates using a Multidrop Combi (ThermoFisher Scientific, Waltham, MA) dispenser. After the assay plates were incubated at 37C and 0% CO2 for 5 h, 23 nL of compounds dissolved in DMSO, positive controls or DMSO only was transferred to the assay plate by a Pintool station (Kalypsys, San Diego, CA). The plates were incubated at 37C and 0% CO2 for 16 h. Then 4 uL of ONE-Glo reagent (Promega, Madison, WI) was added to each plate using a Bioraptr Flying Reagent Dispenser (FRD) workstation (Beckman Coulter, Indianapolis, IN, USA) and luminescence was quantified on a ViewLux (PerkinElmer, Shelton, CT) plate reader after 30 min incubation at room temperature.
As for `O=C(O)C[C@H](O)C[C@H](O)/C=C/c1c(C2CC2)nc2ccccc2c1-c1ccc(F)cc1`, the “activity change” value was 3.36% (inactive).

In the case of `O=C(O)Cc1nn(Cc2ccc(Br)cc2F)c(=O)c2ccccc12`, the “activity change” value is -0.817% (inactive).

With `CCOc1cc(CC(=O)N[C@@H](CC(C)C)c2ccccc2N2CCCCC2)ccc1C(=O)O`, the Potency was 11.4 µM (active).

`N#Cc1nc(Cl)c(Cl)c(Cl)c1Cl`: the “activity change” value was -11.1% (inactive).

For `Nc1c(CC(=O)O)cccc1C(=O)c1ccccc1`, the Potency entry was “inactive”.

In the case of `C[C@]12O[C@H](C[C@]1(O)CO)n1c3ccccc3c3c4c(c5c6ccccc6n2c5c31)CNC4=O`, the “activity change” value was -13.3% (inactive).

`O=C(O)COc1ccccc1/C=N/NC(=O)c1ccncc1`: the “activity change” value is 1.38% (inactive).

With `NC(=O)c1cc[n+](CC2=C(C(=O)O)N3C(=O)[C@@H](NC(=O)C(c4ccccc4)S(=O)(=O)[O-])[C@H]3SC2)cc1` (stereo not given in full), the “activity change” value is 1.35% [at 32.5 µM, stronger effect = higher value] (inactive).

For the compound `CC(=O)OCC1=C(C(=O)O)N2C(=O)[C@@H](NC(=O)Cc3ccccc3)[C@H]2SC1`, the “activity change” value was -0.341% (inactive).

In the case of `O=C(CCCCCCCCc1cccnc1)N1CCC(C=C(c2ccccc2)c2ccccc2)CC1`, the “activity change” value was -1.81% (inactive).

For `CC(C)(Oc1ccc(C2CCCc3ccccc32)cc1)C(=O)O` (stereo not given), the “activity change” value is -2.46% (inactive).

On to `CO/N=C(\C(=O)N[C@@H]1C(=O)N2C(C(=O)O)=C(C[N+]3(C)CCCC3)CS[C@H]12)c1csc(N)n1`, for which the “activity change” value was 0% (inactive).

Regarding `CCOC(=O)[C@H](CCc1ccccc1)N[C@@H](C)C(=O)N1[C@H](C(=O)O)C[C@H]2CCCC[C@@H]21`, the Potency entry was “inactive”.

On to `O=C(O)COc1ccc(C(=O)c2cccs2)c(Cl)c1Cl`, for which the Potency result is “inactive”.

In the case of `CC(C)NCC1CCc2cc(CO)c([N+](=O)[O-])cc2N1` (stereo not given), the “activity change” value is 0.596% [at 32.5 µM, stronger effect = higher value] (inactive).

On to `C=C1C(CCl)(CCl)C2(Cl)C(Cl)C(Cl)C1(Cl)C2(Cl)Cl` (stereo not given), for which the Potency result is “inactive”.

On to `C=C1[C@H](CO)[C@@H](O)C[C@@H]1n1cnc2c(=O)[nH]c(N)nc21`, for which the “activity change” value is 1.44% (inactive).

For the compound `CN1CC[C@H](c2c(O)cc(O)c3c(=O)cc(-c4ccccc4Cl)oc23)[C@H](O)C1`, the “activity change” value was -6.19% (inactive).

As for `COc1cc(/C=C/C(=O)CC(=O)/C=C/c2ccc(O)c(OC)c2)ccc1O`, the Potency entry is “inactive”.

Regarding `O=C1c2ccccc2-c2n[nH]c3cccc1c23`, the “activity change” value is 0.865% (inactive).

Consider `CN(C)CCc1c[nH]c2ccc(Cn3cncn3)cc12`, for which the “activity change” value is -0.948% (inactive).

Consider `COc1c(O)cc2c(c1O)[C@@H]1O[C@H](CO)[C@@H](O)[C@H](O)[C@H]1OC2=O`, for which the “activity change” value is 2.53% [at 32.5 µM, stronger effect = higher value] (inactive).

For `C[C@@H]1C(=O)NC2=Nc3cccc(Cl)c3CN21`, the “activity change” value was 1.59% (inactive).

In the case of `CC(=O)[C@]1(O)Cc2c(O)c3c(c(O)c2[C@@H](O[C@H]2C[C@H](N)[C@H](O)[C@H](C)O2)C1)C(=O)c1ccccc1C3=O`, the “activity change” value is -12.6% (inactive).

Turning to `O=C1C2CC3CC1CC(O)(C3)C2`, the “activity change” value is -0.298% (inactive).

With `COc1cccc2c1[C@@H]1CN(CCCCn3c(=O)[nH]c4c(sc5ncc(-c6ccccc6)nc54)c3=O)C[C@@H]1CO2`, the “activity change” value is -11.9% (inactive).

For the compound `CC[C@@H](C(=O)[C@@H](C)[C@@H](O)[C@H](C)CCc1ccc(C)c(O)c1C(=O)O)[C@H]1O[C@](CC)([C@H]2CC[C@](O)(CC)[C@H](C)O2)C[C@@H]1C`, the Potency was 1.88 µM (active).

`CC(C)OC(=O)Nc1ccc2nc(-c3cscn3)[nH]c2c1`: the “activity change” value is 14.1% (inactive).

Take `CCC1OC(=O)C[C@@H](O)[C@H](C)[C@@H](O[C@@H]2O[C@H](C)C[C@H](N(C)C)[C@H]2O)[C@@H](CC=O)C[C@@H](C)C(=O)/C=C/[C@]2(C)OC2C1C` (stereo not given in full): the Potency entry was “inactive”.

On to `CCC[C@@H]1C[C@@H](C(=O)N[C@@H]([C@H]2O[C@H](SC)[C@H](OP(=O)(O)O)[C@@H](O)[C@H]2O)[C@H](C)Cl)N(C)C1`, for which the Potency result was “inactive”.

Turning to `CC1(C)CCC(NC(=O)[C@@H](N)CCC(=O)O)CC1`, the “activity change” value was 0.102% (inactive).

As for `NC(N)=NCC1COC2(CCCCC2)O1` (stereo not given), the “activity change” value is 18.2% [at 32.5 µM, stronger effect = higher value] (inactive).

For `C[C@@H]1O[C@@H]1P(=O)(O)O`, the “activity change” value is 1.15% (inactive).

Consider `CO/N=C(\C(=O)N[C@@H]1C(=O)N2C(C(=O)O)=C(CSc3cnns3)CS[C@H]12)c1csc(N)n1`, for which the “activity change” value was -0.132% (inactive).

Regarding `CCCCCCCCCCCCCCCC(=O)OC[C@H](COP(=O)([O-])OCC[N+](C)(C)C)OC(=O)CCCCCCCCCCCCCCC`, the “activity change” value is 1.71% (inactive).

For the compound `CN(C[C@@H](CC[N+]12CCC(C3CCCCC3)(CC1)CC2)c1ccc(Cl)c(Cl)c1)C(=O)c1cc(C(F)(F)F)cc(C(F)(F)F)c1`, the “activity change” value was -12.5% (inactive).

With `CC[C@@H](C)CCCCC(=O)N[C@@H](CCNCS(=O)(=O)O)C(=O)N[C@H](C(=O)N[C@@H](CCNCS(=O)(=O)O)C(=O)N[C@H]1CCNC(=O)[C@H]([C@@H](C)O)NC(=O)[C@H](CCNCS(=O)(=O)O)NC(=O)[C@H](CCNCS(=O)(=O)O)NC(=O)[C@H](CC(C)C)NC(=O)[C@@H](CC(C)C)NC(=O)[C@H](CCNCS(=O)(=O)O)NC1=O)[C@@H](C)O` (X3-[Dab(CH2SO3H)]T[Dab(CH2SO3H)][Dab][Dab(CH2SO3H)][dL]L[Dab(CH2SO3H)][Dab(CH2SO3H)]T; lactam 4-C), the “activity change” value is 2.32% (inactive).

For `CCCCCCCCCCCCCCCCCCNC(=O)OC1CCN(C(=O)OC[C@H](COC(=O)N(Cc2cccc[n+]2CC)C(=O)c2ccccc2OC)OC)CC1`, the “activity change” value is -11.1% (inactive).

For `CC[C@H](C)C(=O)O[C@H]1CCC=C2C=C[C@H](C)[C@H](CC[C@@H]3C[C@@H](O)CC(=O)O3)[C@H]21`, the “activity change” value is 1.15% (inactive).

For `Cc1cc(=O)c(C(=O)N[C@@H](C(=O)N[C@@H]2C(=O)N3C(C(=O)O)=C(CSc4nnnn4C)CS[C@H]23)c2ccc(O)cc2)c[nH]1`, the “activity change” value was 5.23% (inactive).
